# The source made the active and inactive calls.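 The calls were made as follows, unless noted: active = inhibition above 20% together with a positive visual image hit; inconclusive = visual image hit but inhibition not above 20%; inactive = no visual image hit.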
# Key:
# [1] = inhibitors of TNFa-induced NFkB p65 translocation, primary screen, imaging, HUVEC, MLSMR starter and 10KST1 sets (AID 438); details: HUVEC TNFa-induced p65 nuclear translocation; cell count: measured here: nuclei count (cytotoxicity indicator), at 2.08 µM; inhibition: at 2 µM, stronger effect = higher value, 0% TNFa-plus-vehicle, 100% no-TNFa wells;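 also: compound added about 3h40 before a 20 min TNFalpha stimulation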;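 as to inhibition: signal is the nuclear over cytoplasmic p65 intensity ratio per well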
# [2] = reduction of polyQ htt aggregates in cells – imaging, exon1htt(103Q)mCFP cells, high-content imaging, primary screen (AID 483;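 active = visual image review flags a hit and inhibition of aggregation exceeds 20%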;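 also: compound exposure lasted 3 days before fixation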;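 as to nuclei count: percent of the per-plate median nuclei count of sample wells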); details: exon1htt(103Q)mCFP cell line, aggregate imaging, at 2 µM; inhibition of aggregation: stronger effect = higher value; nuclei count: measured here: cell count, toxicity
# [3] = endothelial E-selectin expression blockers – imaging, HUVEC, immunofluorescence, MLSMR starter and 10KST1 sets, primary screen (AID 487;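 active = visually confirmed hit in the image check and inhibition above 20%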;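 as to inhibition: signal is fraction of cell area covered by stained E-selectin grains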;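 as to nuclei count: 100% = median nuclei count of all wells on the same plate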); details: HUVEC TNFalpha-induced E-selectin immunofluorescence imaging, at 2 µM; inhibition: stronger effect = higher value; nuclei count: measured here: cell number, toxicity
# [4] = target: Voltage-gated potassium channel subunit beta-2 (Rattus norvegicus) (UniProt P62483); test: inhibitors of rat Kvbeta2 reductase activity – biochemical, NADPH fluorescence, primary screen (AID 622;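 active = fluorescence slope higher than the sample average by over 3 SD, cut at about -0.22 in these data, passing the limit was not always enough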;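 also: slope of raw intensity against log time taken from 70 to 1610 s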); details: recombinant KvBeta, 4-cyanobenzaldehyde reduction, at 10 µM, stronger effect = higher value
# [5] = target: Voltage-gated potassium channel subunit beta-2 (Rattus norvegicus) (UniProt P62483); test: enhancers of rat Kvbeta2 NADPH turnover – biochemical, NADPH fluorescence, primary screen (AID 623;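 active = NADPH fluorescence slope more negative than the mean of all samples by about 3 SD, 99.7% confidence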;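 also: fluorescence intensity change per second fitted from 20 to 320 s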); details: Recombinant KvBeta, NADPH fluorescence decrease slope, 10 min; at 10 µM; stronger effect = lower value
# [6] = target: Alpha-2C adrenergic receptor (Homo sapiens) (UniProt P18825); test: compounds altering alpha2C-coupled GIRK flux – cell-based, HEK293 alpha2C/GIRK1/2, thallium flux, primary screen (AID 624;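 active = fluorescence slope after compound addition differing from the mean of all screened samples at 99.7% confidence, in either direction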;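 also: slope of fluorescence ratio to pre-addition baseline per second over 15 to 24 s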); details: thallium flux BTC fluorescence, at 10 µM, actives lie on both sides
# [7] = blockers of RIG-like receptor reporter activation – cell-based, Sendai virus stimulus, luciferase, 10K MLSCN set, TLR/RLR signaling modifier project, primary screen (AID 602276;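 active = inhibition at or above 50% at 10 µM; inactive = inhibition below 50%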;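 also: firefly luciferase from ISG56 promoter only with Renilla not read in this screen; 0% = Sendai virus plus DMSO and 100% = medium plus DMSO without virus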); details: HEK293 RL24 IRF3 luciferase reporter, at 10 µM, stronger effect = higher value
# [8] = TLR3 IRF3 reporter activation blockers – cell-based, poly I:C stimulus, luciferase, 10K MLSCN set, primary screen (AID 602277;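 active = inhibition of the reporter signal at or above 50%; inactive = inhibition below 50%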); details: HEK293-TLR3 RL24 IRF3 luciferase reporter, at 10 µM, stronger effect = higher value
# Sequence of Alpha-2C adrenergic receptor (Homo sapiens) (P18825 whole entry, looked up): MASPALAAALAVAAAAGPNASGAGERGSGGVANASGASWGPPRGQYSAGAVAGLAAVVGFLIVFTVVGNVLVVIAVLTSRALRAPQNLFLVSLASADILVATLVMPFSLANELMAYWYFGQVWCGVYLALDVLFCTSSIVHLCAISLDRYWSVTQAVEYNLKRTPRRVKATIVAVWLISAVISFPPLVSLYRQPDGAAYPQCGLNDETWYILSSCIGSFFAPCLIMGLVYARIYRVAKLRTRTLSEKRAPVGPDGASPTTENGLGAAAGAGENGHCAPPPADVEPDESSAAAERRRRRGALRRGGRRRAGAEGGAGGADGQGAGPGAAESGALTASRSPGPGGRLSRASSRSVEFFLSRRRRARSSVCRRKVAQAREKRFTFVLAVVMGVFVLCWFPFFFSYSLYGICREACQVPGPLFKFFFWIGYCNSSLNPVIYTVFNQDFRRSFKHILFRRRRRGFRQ
# Sequence of Voltage-gated potassium channel subunit beta-2 (Rattus norvegicus) (P62483 whole entry, looked up): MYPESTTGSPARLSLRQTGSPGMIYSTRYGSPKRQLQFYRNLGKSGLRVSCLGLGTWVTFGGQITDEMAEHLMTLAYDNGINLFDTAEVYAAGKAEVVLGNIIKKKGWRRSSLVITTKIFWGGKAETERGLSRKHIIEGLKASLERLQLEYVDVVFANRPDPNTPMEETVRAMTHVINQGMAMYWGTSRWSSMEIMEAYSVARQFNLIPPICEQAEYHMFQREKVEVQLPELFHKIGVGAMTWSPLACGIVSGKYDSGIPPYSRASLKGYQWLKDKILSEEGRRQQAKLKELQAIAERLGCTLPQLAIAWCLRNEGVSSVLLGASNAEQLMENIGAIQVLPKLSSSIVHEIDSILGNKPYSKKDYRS
SMILES,cell count [1],inhibition [1],inhibition of aggregation [2],nuclei count [2] [%],inhibition [3],nuclei count [3] [%],fluorescence slope [4],NADPH fluorescence slope [5],slope [6],inhibition [7],inhibition [8]
CC(C)(C)C(=O)CNS(=O)(=O)c1ccc(S(=O)(=O)NC2CCCC2)cc1,479,6% (inactive),2.6% (inactive),113,-35.9% (inactive),94.4,-0.47 (inactive),2.8e-05 (inactive),0.00543 (inactive),9.9% (inactive),22.1% (inactive)
CC(C)Cn1c(N)c(C(=O)COC(=O)c2ccc3c(c2)OCCO3)c(=O)n(C)c1=O,365,-4.4% (inactive),-5.7% (inactive),75.7,-5.7% (inactive),106,-0.575 (inactive),-6.3e-05 (inactive),0.0066 (inactive),-14.6% (inactive),-49.5% (inactive)
COc1cccc(-c2cc(C(=O)N3CCc4ccccc4C3)no2)c1,550,-17% (inactive),1% (inactive),111,18.5% (inactive),99.8,-0.445 (inactive),7.7e-06 (inactive),0.0069 (inactive),-3.65% (inactive),13.4% (inactive)
CCOCC(=O)Nc1sc2c(c1C(=O)OCC)CCCC2,300,-1.6% (inactive),16.6% (inactive),65.8,-39.3% (inactive),116,-0.347 (inactive),-5.2e-05 (inactive),0.00551 (inactive),9.19% (inactive),14% (inactive)
CCN(CC)CCn1c2ccccc2c2nc(C)sc21,613,-3.3% (inactive),-5% (inactive),98.7,34% (inactive),86.3,-0.622 (inactive),-3.9e-06 (inactive),0.00718 (inactive),16.1% (inactive),21.2% (inactive)
O=C(c1ccncc1)N1CCN(C(=O)c2cccs2)CC1,454,-3.3% (inactive),1.6% (inactive),110,0.5% (inactive),106,-0.459 (inactive),-3e-05 (inactive),0.00631 (inactive),12.1% (inactive),14.2% (inactive)
Cc1nc2ccc(C(=O)c3ccccc3)cc2[nH]1,411,7.2% (inactive),18.6% (inactive),69.6,-8.7% (inactive),105,-0.389 (inactive),2.4e-05 (inactive),0.00371 (inactive),-30.7% (inactive),-56.7% (inactive)
Cn1c(=O)c2c(nc(CN3CCCCC3)n2CCCc2ccccc2)n(C)c1=O,431,10.1% (inactive),-30.7% (inactive),102,38.4% (inactive),102,-0.46 (inactive),-9.8e-06 (inactive),0.00664 (inactive),15.4% (inactive),44.7% (inactive)
CCCCc1ccc(NC(=O)N[C@H](C(=O)O)C(C)C)cc1,388,-19.8% (inactive),-0.3% (inactive),89.1,-26.2% (inactive),84.1,-0.481 (inactive),1.8e-05 (inactive),0.00552 (inactive),-0.498% (inactive),-7.11% (inactive)
COc1ccc(CNC(=O)c2cc3c(=O)n4ccccc4nc3n(Cc3ccco3)c2=N)cc1,666,-7.8% (inactive),-28.6% (inactive),127,-30.5% (inactive),113,-0.597 (inactive),-6e-07 (inactive),0.0063 (inactive),14.5% (inactive),20.4% (inactive)
C/C=C(\CS(=O)(=O)c1ccccc1)S(=O)(=O)c1ccccc1,167,2.2% (inactive),9.7% (inactive),101,-49.3% (inactive),73,-0.508 (inactive),-1.7e-05 (inactive),0.00524 (inactive),19.1% (inactive),21.9% (inactive)
CCOC(=O)N1CCN(CC(=O)c2c(C)[nH]c3ccccc23)CC1,349,10.5% (inactive),-5.3% (inactive),92.4,-113% (inactive),143,-0.491 (inactive),-6.3e-05 (inactive),0.00584 (inactive),0.348% (inactive),6.29% (inactive)
COc1cc(OC)cc(C(=O)N2c3ccc(F)cc3CCC2C)c1 (centres undefined),282,-4.7% (inactive),19% (inactive),83.6,-85.9% (inactive),103,-0.524 (inactive),-4.4e-05 (inactive),0.0061 (inactive),12.9% (inactive),21.8% (inactive)
COc1ccc(CN2C(=O)[C@@H]3C(c4ccc(F)cc4)=NO[C@@H]3C2=O)cc1,338,-10.5% (inactive),-8.2% (inactive),87.7,-34.5% (inactive),113,-0.302 (inactive),-5.3e-05 (inactive),0.00504 (inactive),13.4% (inactive),23.3% (inactive)

# Source: PubChem BioAssay
